Hits are enriched below; roughly 2.6% of the tested compounds scored in any of these assays.
Giardia killer = kills Giardia lamblia | Giardia lamblia trophozoite viability | activity change, % at 7.66 µM, hits read low | actives 0.15% (n = 340,000) | AID 540267; in the data active = activity change below about -80%; inconclusive = between about -30% and that limit;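 also: parasites exposed to compound for two days anaerobically before the ATP read; % is scaled to controls: 0 for no effect and ±100 for the full control effect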
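Anaerobic 48 hrs incubation at 37 deg C of 100 trophozoites/well with test compounds; ATPLite 1-Step luminescence, 15-30 min RT, reports cellular ATP as viability.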
ATXN viability = viability counter-screen for ATXN expression inhibitors | Potency, µM (doses to about 56.7 µM), actives largely listed as cytotoxic | S2 cells (HEK-293 line with an ATXN2-luciferase reporter) viability, CellTiter-Fluor protease fluorescence, 24 h | actives 0.49% (n = 400,000) | AID 651635; also: potency is read from the fitted curve at half-maximal effect; nearly all actives have a fitted effect of over 40% in size
HepG2 tox = kills HepG2 cells in TGF-b inhibitor counter-screen. HepG2 CAGA-GFP viability, ATP luminescence, 18 h. Potency, µM (top dose mostly 46.1 µM), for the others: at the highest dose activity change, negative = cytotoxicity, most hits filed as cytotoxic. actives 0.76% (n = 410,000). AID 588856; also: potency is read from the fitted curve at half-maximal effect
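HepG2 CAGA-GFP cells (1000/well, DMEM with 1% FBS) received compound, then TGF-beta at 500 pg/mL final, and were incubated 18 hours at 37 degrees C. Viability was read by CellTiter-Glo luminescence. Media-only wells were set as complete cell-killing and DMSO as no toxicity.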
ATXN2 expr inh = inhibitors of ATXN2 expression; Potency, µM (doses to about 57 µM), for inactives: top-dose activity change, negative = inhibition, usual class: inhibitors; HEK-293 ATXN2-luciferase reporter, luminescence, 24 h; actives 0.72% (n = 360,000); also: potency is read from the fitted curve at half-maximal effect; % is scaled to controls: 0 for no effect and ±100 for the full control effect; nearly all actives have a fitted effect of over 55% in size
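qHTS (up to 57 uM final) was run with 24 h compound exposure of reporter cells at 37 °C. Each well was multiplexed: SteadyGlo luminescence measured ATXN2-luciferase expression after a fluorogenic Gly-Phe-AFC viability readout (25 uM final).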
TGFb SMAD3 inh = inhibitors of TGF-b signaling; AID 588855; HepG2 CAGA-GFP TGF-b/SMAD3 reporter, GFP fluorescence, 18 h; TGF-beta stimulated, 500 pg/mL final; actives 1.2% (n = 410,000); Potency, µM (series often up to 46.1 µM), for the others: at the top dose activity, negative = inhibition, hits mostly inhibitors; also: potency is read from the fitted curve at half-maximal effect; % is scaled to controls: 0 for no effect and ±100 for the full control effect; nearly all actives have a fitted effect of over 65% in size
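Cell-based qHTS in HEPG2 carrying a CAGA-GFP Smad reporter; compounds added before 500 pg/mL final TGF-beta, 18 h incubation at 37 degrees C, GFP fluorescence quantified per cell by imaging cytometry.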
uPA generation = blocks generation of uPA at the cell surface | cell surface uPA generation assay, qHTS | Potency, µM (series often up to 38.3 µM), for inactives: at the top dose activity change, negative = inhibition, most hits filed as inhibitors | actives 0.31% (n = 330,000) | AID 540303; active = well fitted inhibition curve with a large enough effect; inconclusive = small, poorly fitted or top-dose-only effect; inactive = no such curve, though single readings can be large or run the other way; tested in mouse RAW 264.7 cells; also: potency is read from the fitted curve at half-maximal effect; % is scaled to controls: 0 for no effect and ±100 for the full control effect; nearly all actives have a fitted effect of over 55% in size
* marks the source's active call; other numbers are inactive results; i = inactive; ? = inconclusive; . = no result shown. Unless noted, calls follow the shape of the dose curve; as a rule, active = well fitted curve in the direction sought with a large enough effect; inconclusive = small, poorly fitted or top-dose-only effect, or another doubt; inactive = no such curve, though single readings can be large; an effect the other way counts as inactive or inconclusive.

SMILES	Giardia killer	ATXN viability	HepG2 tox	ATXN2 expr inh	TGFb SMAD3 inh	uPA generation
CCN(CC)CCC(c1ccc(OC)cc1)c1c(OC)cc(OC)c2c(C)cc(=O)oc12 (stereo not given)	42	.	18µM*	.	?	.
COc1cc(SSc2cc(OC)cc([N+](=O)[O-])c2N)c(N)c([N+](=O)[O-])c1	-25	7.9µM*	-58%	.	?	-7%
O=C(NC(=Nc1nc2ccccc2o1)NC(=O)c1ccccc1)c1ccccc1	15	i	-11%	36%	0%	-7%
CC(C)(C)Cc1c(-c2ccc(F)cc2)nc2ccc(Cl)cn12	.	?	-55%	-37%	11µM*	.
CCCCCCC[n+]1c(/C=C/c2ccc(N(C)C)cc2)sc2ccccc21	.	.	-96%	.	?	.
CSC(=Nc1ccccc1)N=C(SCc1ccccc1)N(C)C	17	9.5µM*	7.1µM*	?	5.6µM*	-11%
COc1ccc2[nH]c3nc(SCc4nnc(-c5ccc(C)cc5)o4)nnc3c2c1	8	.	-2%	20µM*	9%	3%
Cc1ccc(-c2nn(CCC(=O)O)cc2/C=C\C(=O)c2ccc(Br)cc2)cc1	-18	i	-52%	-26%	?	6.3µM*
COC(=O)/C(=C1/Oc2cc(C)oc(=O)c2S1)C(F)(F)F	2	.	-30%	?	5.6µM*	-15%
CCN(CC)CCCNC(=O)CSc1c2c(nc3cc(Cl)ccc13)CCCC2	5	.	22µM*	?	11µM*	-9%
COCCCCC(=NOCCN)c1ccc(C(F)(F)F)cc1	.	i	.	?	.	.
O=[N+]([O-])c1ccc(Sc2cccc3cccnc23)c([N+](=O)[O-])c1	-15	6.3µM*	-105%	?	4µM*	10µM*
Cc1ccc(S(=O)(=O)c2ncccc2N)cc1	11	i	2%	.	12%	7%
Cc1ccc(C)c2c1NC(C(=O)O)C1CC=CC21 (stereo not given)	-30	.	-3%	.	-16%	.
Cc1ccc(-c2nc(CCNC(=O)c3ccc(C)c(C)c3)cs2)cc1	.	.	-10%	.	-18%	.
O=[N+]([O-])c1cncn1CCN1CCOCC1	-91*	?	-1%	-1%	2%	3%
O=C(Nc1ncccn1)c1cc([N+](=O)[O-])cc([N+](=O)[O-])c1	-26	i	-11%	1%	-8%	1%
COc1ccc(OC)c(C2c3c(-c4ccc(Br)cc4)n[nH]c3C(=O)N2c2ccc(Cl)cc2)c1 (stereo not given)	.	.	11µM*	?	4µM*	.
COc1ccc(-n2c(CNC(=O)c3cccc(OC)c3OC)nnc2SC)cc1	.	i	.	.	.	.
O=C(N/N=C/c1ccc([N+](=O)[O-])s1)c1cccc(Br)c1	?	?	-43%	-34%	?	-16%
CC=CC(=O)N(CC)c1ccccc1C	.	.	.	-2%	.	.
CCCCCCC[n+]1ccc(/C=C/c2c(C)[nH]c3ccccc23)cc1	.	.	-111%	.	388%	.
C/C(=N\NC(=O)c1ccc(Cl)cc1)c1ccccn1	-19	?	-24%	?	2µM*	-9%
O=C(NC1CCCC1)c1cn(C2CCN(Cc3cccc4cccnc34)CC2)nn1	.	i	.	.	.	.
CS(=O)(=O)c1ccc2nc(NC(=O)CCS(=O)(=O)c3ccccc3)sc2c1	-13	32µM*	7.1µM*	?	?	-15%
SMILES	Giardia killer	ATXN viability	HepG2 tox	ATXN2 expr inh	TGFb SMAD3 inh	uPA generation
CC1(C(=O)Nc2cnc3ccccc3c2)CCN1C(=O)c1ccccc1CCc1ccccc1 (stereo not given)	.	i	-36%	20µM*	?	.
COc1ccccc1C(=O)NCCC(=O)Nc1nc2ccccc2[nH]1	-9	i	-7%	?	1%	5%
CCOC(=O)c1ccc(NC(=O)C2CCCN(S(=O)(=O)c3ccc(F)cc3)C2)cc1 (stereo not given)	-16	?	-2%	32µM*	-10%	.
CCN(CC)CCn1c2ccccc2c2nc3ccccc3nc21	-7	?	-26%	.	?	10µM*
C[C@]12c3[nH]c4ccccc4c3CCN1C(=O)C(CC(=O)NCc1ccco1)C[C@@H]2C(=O)N1CCCCC1 (stereo not given in full)	4	i	-27%	2%	-16%	6.3µM*
Cc1ccc(NC(=O)CSc2nc3ccccc3c3nc(CCc4c(C)n[nH]c4C)nn23)cc1F	-9	?	-47%	-28%	-16%	.
Cc1ccc(-c2nc(=Nc3c(C)cc(C)cc3C)sn2-c2ccccc2)cc1	-5	.	-29%	.	5.6µM*	.
COc1cc(OC)c2nc(-c3cc4c(c(OC)c3)OCCN(C(=O)C(C)c3n[nH]c(=O)c5ccccc35)C4)cc(C)c2c1 (stereo not given)	.	i	.	.	.	.
O=C(/C=C/c1ccccc1)/C=C/c1ccccc1	-26	40µM*	-17%	?	?	-14%
CSc1ccccc1NC(=O)CN(C)C(=O)COc1cccc2cccnc12	13	i	11µM*	-17%	?	-5%
CN(C)CCCN(C(=O)/C=C/c1cccs1)c1nc2ccc(F)cc2s1	6	.	16µM*	?	17%	-9%
NC(=O)CCCn1c(C(=O)c2cc(Cl)c(N)c(Cl)c2)c2ccc([N+](=O)[O-])cc2[n+]1[O-]	?	28µM*	-54%	?	7.9µM*	3.2µM*
COc1ccc(C(CCNC(C)c2ccccc2)c2ccc(F)cc2)cc1 (stereo not given)	33	?	-73%	28µM*	13µM*	-10%
Cc1c(C)c2c(c(C)c1OC(=O)CCC(=O)OCCO)CC[C@@](C)(CCC[C@H](C)CCC[C@H](C)CCCC(C)C)O2	.	?	.	-12%	.	.
COc1cccc(N2CCN(C(=O)c3ccc(CS(=O)c4ccccc4Cl)o3)CC2)c1 (stereo not given)	-20	i	-35%	0%	11µM*	?
CC(C)N1CCC(=NNc2ccc(S(=O)(=O)N3CCOCC3)cc2[N+](=O)[O-])CC1	1	i	-14%	-3%	?	-7%
CC(C)(C)C(=O)C1=C(O)C(=O)N(Cc2ccccc2)C1c1ccccc1Cl (stereo not given)	29	i	-11%	.	0%	10µM*
O=[N+]([O-])c1nccn1CO[C@@H](CO)[C@H](O)CO	.	i	.	0%	.	.
O=C(CN1CCOCC1)N/N=C/c1c(O)ccc2ccccc12	15	?	0%	11µM*	-4%	-8%
O=C(CCN1Cc2ccccc2OC(c2ccccc2F)C1)N1CCC(N2CCCC(O)C2)CC1 (stereo not given)	.	i	.	.	.	.
CCOc1cccc(CN2CCC(n3cc(C(=O)N4CCCCC4)nn3)CC2)c1O	.	i	.	.	.	.
CCN(CC)c1ccc(/C=N/Nc2nc3ccccc3[nH]2)c(O)c1	8	5µM*	-32%	?	16µM*	0%
CCN(C(=O)COC(=O)c1ncc(Cl)c(Cl)c1Cl)c1c(N)n(Cc2ccccc2)c(=O)[nH]c1=O	-7	i	12%	5%	1%	?

Screening results as filed in PubChem.
